Reference: PubChem BioAssay (Tox21)
Results filed as inconclusive are left out. Activity calls are given as the source filed them. Unless noted, the call rests on the fitted dose curve.

Tests used:
[1] = qHTS assay to identify small molecule agonists of the NFkB signaling pathway (AID 1159509; active means well fitted curve in the direction sought with a large enough effect in the signal ratio in the repeat runs, not every such curve was filed as active; the % refers to the signal ratio; further: series mostly up to about 61 µM; on the % scale 0 is the no-effect control and ±100 the full control effect)
Procedure, shortened: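 Readout: FRET fluorescence, 405 nm excitation, 460/530 nm emission; beta-lactamase expression disrupts FRET. Cells: ME-180 stably carrying NF-kB-driven bla reporter. Compound exposure 5 hr, 37 C, 5% CO2.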

[2] = qHTS assay to identify small molecule agonists of the NFkB signaling pathway - cell viability counter screen (AID 1159515); further: series mostly up to about 61 µM; on the % scale 0 is the no-effect control and ±100 the full control effect; nearly all actives have a fitted effect of over 55% in size
Procedure, shortened: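 Cells are seeded (2,000 NFkB-bla ME-180 per well), rested overnight, and dosed with DMSO-dissolved compounds for 5 hr at 37 C. Viability is then read by CellTiter-Glo luminescence after 30 min at room temperature.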

[3] = qHTS assay to identify small molecule agonists of the endoplasmic reticulum stress response signaling pathway (AID 1159516; active means well fitted activation curve with a large enough effect in the signal ratio in the repeat runs, not every such curve was filed as active; the % refers to the signal ratio; further: on the % scale 0 is the no-effect control and ±100 the full control effect)
Procedure, shortened: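 Cells are seeded at 1,500 per well and incubated overnight. Compounds in DMSO are added for 5 hr at 37 C, then beta-lactamase FRET substrate for 2 hr at room temperature, and fluorescence at 460 and 530 nm is measured.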

[4] = qHTS assay to identify small molecule agonists of the endoplasmic reticulum stress response signaling pathway - cell viability counter screen (AID 1159517);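 further: HeLa cells carrying an ER stress response element beta-lactamase reporter; series mostly up to about 61 µM; on the % scale 0 is the no-effect control and ±100 the full control effect; nearly all actives have a fitted effect of over 50% in size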
Procedure, shortened: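 Cytotoxicity of test compounds toward ESRE-bla HeLa cells was assessed after 5 hr exposure. The luminescent CellTiter-Glo signal was measured 30 min after reagent addition.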

[5] = qHTS assay to identify small molecule antagonists of the retinoid-related orphan receptor gamma (ROR-gamma) signaling pathway - cell viability counter screen (AID 1159520; active means well fitted curve in the direction sought with a large enough effect in the repeat runs; an effect the other way counts as inactive or inconclusive; further: on the % scale 0 is the no-effect control and ±100 the full control effect; nearly all actives have a fitted effect of over 50% in size)
Procedure, shortened: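 Tet-on ROR gamma CHO cells (1,000/well) were plated 4 hr, given compounds in DMSO for 2 hr at 37 C, then induced with 1 uM final doxycycline for 16 hr. Viability was read as ATP by CellTiter-Glo luminescence after 30 min.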

[6] = target: Nuclear receptor ROR-gamma (Homo sapiens) (UniProt P51449); experiment: qHTS assay to identify small molecule antagonists of the retinoid-related orphan receptor gamma (ROR-gamma) signaling pathway (AID 1159521; active means well fitted curve in the direction sought with a large enough effect in the repeat runs; an effect the other way counts as inactive or inconclusive; further: nearly all actives have a fitted effect of over 50% in size; further: potency means the concentration at half of the fitted maximal effect;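 on activity change, negative = inhibition: CHO cells with doxycycline inducible ROR-gamma driving an RORE luciferase reporter; top concentration of the series differs between compounds; on the % scale 0 is the no-effect control and ±100 the full control effect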)
Procedure, shortened: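 Decreased RORE-driven luciferase luminescence indicates antagonism. Tet-on RORγ CHO cells received compound, then 1 uM final doxycycline 2 h later; signal read after 16 h incubation.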

[7] = qHTS assay to identify small molecule agonists of the AP-1 signaling pathway - cell viability counter screen (AID 1159525); further: nearly all actives have a fitted effect of over 55% in size
Procedure, shortened: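 Each titration point was normalised to DMSO and tetra n-octyl ammonium bromide controls. The read was Cell Titer Glo luminescence after 30 min at RT, following 5 h compound exposure of ME-180 AP-1-bla cells at 37 °C.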

[8] = qHTS assay to identify small molecule agonists of the AP-1 signaling pathway (AID 1159526); further: on the % scale 0 is the no-effect control and ±100 the full control effect
[9] = target: Retinoic acid receptor RXR-alpha (Homo sapiens) (UniProt P19793); experiment: qHTS assay to identify small molecule agonists of the RXR signaling pathway (AID 1159527); further: on the % scale 0 is the no-effect control and ±100 the full control effect; nearly all actives have a fitted effect of over 35% in size
Procedure, shortened: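 16 hr incubation of compound-treated RXR-alpha-UAS-bla HEK 293T cells (2% charcoal-stripped FBS, 37 C) preceded a 2 hr room-temperature LiveBLAzer FRET substrate step and blue/green fluorescence measurement.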

[10] = qHTS assay to identify small molecule antagonists of the vitamin D receptor (VDR) signaling pathway - cell viability counter screen (AID 743225; active means well fitted curve in the direction sought with a large enough effect in the repeat runs; an effect the other way counts as inactive or inconclusive; further: on the % scale 0 is the no-effect control and ±100 the full control effect; nearly all actives have a fitted effect of over 50% in size)
Procedure, shortened: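 Parallel cytotoxicity test: VDR-UAS-bla HEK 293T, 3 nM (final) 1-alpha,25-dihydroxyvitamin D3 with test compound, 16 h, 37C. Endpoint is CellTiter-Glo luminescence in the same wells.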

Sequence of Retinoic acid receptor RXR-alpha (Homo sapiens) (P19793 whole entry, looked up): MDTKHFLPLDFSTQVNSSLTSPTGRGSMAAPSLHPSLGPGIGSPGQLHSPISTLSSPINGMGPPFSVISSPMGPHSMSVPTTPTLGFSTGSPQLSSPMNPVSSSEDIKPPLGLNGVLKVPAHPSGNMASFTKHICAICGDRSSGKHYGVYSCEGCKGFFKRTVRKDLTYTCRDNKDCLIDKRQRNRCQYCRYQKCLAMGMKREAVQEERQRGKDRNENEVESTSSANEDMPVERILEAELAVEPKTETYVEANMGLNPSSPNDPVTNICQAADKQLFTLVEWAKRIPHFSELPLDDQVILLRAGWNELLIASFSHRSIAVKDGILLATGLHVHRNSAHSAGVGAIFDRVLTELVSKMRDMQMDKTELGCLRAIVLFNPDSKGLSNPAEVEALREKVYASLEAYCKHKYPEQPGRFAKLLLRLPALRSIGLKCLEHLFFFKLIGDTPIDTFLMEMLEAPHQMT

CCn1cc(C(=O)O)c(=O)c2cc(F)c(N3CCN(C)CC3)cc21
inactive: outcome [1] | outcome [2] | outcome [3] | outcome [4] | activity, negative = cytotoxicity [5] 0.209% [at 19 µM] | activity change, negative = inhibition [6] -0.847% [at 19 µM] | viability change, negative = cytotoxic [7] 2.53% [at 15.8 µM] | activation [8] 0.51% [at 15.8 µM]

CCCc1ccccc1O
inactive: outcome [1] | outcome [2] | outcome [3] | outcome [4] | Potency [5] | Potency [6] | outcome [7] | Potency [8] | Potency [9]

NC(CS)C(=O)O (centres undefined)
inactive: outcome [1] | outcome [2] | outcome [3] | outcome [4] | Potency [5] | Potency [6] | outcome [7] | Potency [8]

O=S(=O)(c1cccc2cnccc12)N1CCCNCC1
inactive: outcome [1] | outcome [2] | outcome [3] | outcome [4] | Potency [5] | Potency [6] | outcome [7] | Potency [8]

CCOC(=O)Cn1c(=O)sc2cccc(Cl)c21
inactive: outcome [1] | outcome [2] | outcome [3] | outcome [4] | Potency [5] | Potency [6] | outcome [7] | Potency [8]

c1ccc2cnncc2c1
inactive: outcome [1] | outcome [2] | outcome [3] | outcome [4] | Potency [5] | Potency [6] | outcome [7] | Potency [8] | Potency [9]

CCCC(=O)O[C@]1(C(=O)CCl)[C@@H](C)C[C@H]2[C@@H]3CCC4=CC(=O)C=C[C@]4(C)[C@@]3(F)C(=O)C[C@@]21C
active: Potency [6] 10.6 µM
inactive: outcome [1] | outcome [2] | outcome [3] | outcome [4] | Potency [5] | outcome [7] | Potency [8] | Potency [9]

O=C(O)C1CCC1
inactive: outcome [1] | outcome [2] | outcome [3] | outcome [4] | Potency [5] | Potency [6] | outcome [7] | Potency [8]

CC(C)(O)Cc1ccccc1
inactive: outcome [1] | outcome [2] | outcome [3] | outcome [4] | Potency [5] | Potency [6] | outcome [7] | Potency [8]

Cc1c(C)n(CCN(C)C)c2ccc(C(=O)OCCN(C)C)cc12
inactive: outcome [1] | outcome [2] | outcome [3] | outcome [4] | Potency [5] | Potency [6] | outcome [7] | Potency [8] | Potency [9]

Nc1ccn(C2CO[C@H](CO)O2)c(=O)n1 (some centres undefined)
inactive: outcome [10] | outcome [1] | outcome [2] | outcome [3] | outcome [4] | Potency [5] | Potency [6] | outcome [7] | Potency [8] | Potency [9]

CCCCN(CCO)CCO
inactive: outcome [10] | outcome [1] | outcome [2] | outcome [3] | outcome [4] | Potency [5] | Potency [6] | outcome [7] | Potency [8] | Potency [9]

CC(C)[N+](C)(C)CC(O)COc1cccc2ccccc12 (centres undefined)
inactive: outcome [10] | outcome [1] | outcome [2] | outcome [3] | outcome [4] | Potency [5] | Potency [6] | outcome [7] | Potency [8] | Potency [9]

CC(O)CN(CCCN(C)C)CCCN(C)C (centres undefined)
inactive: outcome [10] | outcome [1] | outcome [2] | outcome [3] | outcome [4] | Potency [5] | Potency [6] | outcome [7] | Potency [8] | Potency [9]

CN(C)CCn1nnnc1SCC1=C(C(=O)O)N2C(=O)[C@@H](NC(=O)Cc3csc(N)n3)[C@H]2SC1
inactive: outcome [10] | outcome [1] | outcome [2] | outcome [3] | outcome [4] | Potency [5] | Potency [6] | outcome [7] | Potency [8] | Potency [9]

C[N+](C)(C)CC[N+]1(C)Cc2c(Cl)c(Cl)c(Cl)c(Cl)c2C1
inactive: outcome [10] | outcome [1] | outcome [2] | outcome [3] | outcome [4] | Potency [5] | Potency [6] | outcome [7] | Potency [8] | Potency [9]

CC(C)CCCCCCN
inactive: outcome [10] | outcome [1] | outcome [2] | outcome [3] | outcome [4] | Potency [5] | Potency [6] | outcome [7] | Potency [8] | Potency [9]

CC(C)CCCC(C)CCCC(C)CCCCC(C)CCCC(C)CCCC(C)C (centres undefined)
inactive: outcome [10] | outcome [1] | outcome [2] | outcome [3] | outcome [4] | Potency [5] | Potency [6] | outcome [7] | Potency [8] | Potency [9]

CCCCCCC(CCCCCCCCCCC(=O)OCC(COC(C)=O)OC(C)=O)OC(C)=O (centres undefined)
inactive: outcome [10] | outcome [1] | outcome [2] | outcome [3] | outcome [4] | Potency [5] | Potency [6] | outcome [7] | Potency [8] | Potency [9]

COC(=O)CCCC(=O)O
inactive: outcome [10] | outcome [1] | outcome [2] | outcome [3] | outcome [4] | Potency [5] | Potency [6] | outcome [7] | Potency [8] | Potency [9]

COc1cc(C(=O)N2CCOCC2)cc(OC)c1OC
inactive: outcome [10] | outcome [1] | outcome [2] | outcome [3] | outcome [4] | Potency [5] | Potency [6] | outcome [7] | Potency [8] | Potency [9]

Cc1c(F)cc2c(=O)c(C(=O)O)cn3c2c1CCC3C (centres undefined)
inactive: outcome [10] | outcome [1] | outcome [2] | outcome [3] | outcome [4] | Potency [5] | Potency [6] | outcome [7] | Potency [8] | Potency [9]

CO[Si](OC)(OC)OC
inactive: outcome [10] | outcome [1] | outcome [2] | outcome [3] | outcome [4] | Potency [5] | Potency [6] | outcome [7] | Potency [8] | Potency [9]

Cc1cc(C)cc(OCC2CNC(=O)O2)c1 (centres undefined)
inactive: outcome [10] | outcome [1] | outcome [2] | outcome [3] | outcome [4] | Potency [5] | Potency [6] | outcome [7] | Potency [8] | Potency [9]

COc1cc(O)cc(O)c1
inactive: outcome [10] | outcome [1] | outcome [2] | outcome [3] | outcome [4] | Potency [5] | Potency [6] | outcome [7] | Potency [8] | Potency [9]
